In paper PMC7862700, “An all-to-all approach to the identification of sequence-specific readers for epigenetic DNA modifications on cytosine”:

What was measured:
Assay in all cases: DAPPL (digital affinity profiling via proximity ligation, sequencing); 10 mM Tris-HCl pH 7.5, 50 mM NaCl, 1 mM DTT, 4% glycerol, room temperature, 30 min; GST-TFs on glutathione beads, 16-mer random dsDNA library, 0.1% formaldehyde crosslink after washing; high values mean tight binding
FLI1 = molecular target: T1, FLI1 (Homo sapiens, UniProt Q01543 1-452); conditions: protein: recombinant; tags: N-terminal GST; dsDNA, one strand shown
T1 sequence: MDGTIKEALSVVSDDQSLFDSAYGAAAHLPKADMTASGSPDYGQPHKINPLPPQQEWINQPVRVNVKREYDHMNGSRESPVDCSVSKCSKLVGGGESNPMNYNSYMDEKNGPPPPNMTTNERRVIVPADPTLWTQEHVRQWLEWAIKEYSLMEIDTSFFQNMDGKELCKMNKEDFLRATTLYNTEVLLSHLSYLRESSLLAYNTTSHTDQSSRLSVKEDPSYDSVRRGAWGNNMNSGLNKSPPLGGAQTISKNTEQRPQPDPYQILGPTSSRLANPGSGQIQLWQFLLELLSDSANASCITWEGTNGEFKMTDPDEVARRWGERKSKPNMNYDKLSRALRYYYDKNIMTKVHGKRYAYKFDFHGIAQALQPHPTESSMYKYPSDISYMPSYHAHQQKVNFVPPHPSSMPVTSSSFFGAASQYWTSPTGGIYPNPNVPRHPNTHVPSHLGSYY
Summary of the method: (§1)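 Pools of DNA-barcoded human transcription factors, expressed in yeast as GST fusions on glutathione beads and combined with a tag-only sample, were incubated with 200 nmole of a 16-mer random double-stranded DNA library. Incubation took 30 min at room temperature in Tris/NaCl/DTT/glycerol buffer and was followed by washing, 0.1% formaldehyde crosslinking, proximity ligation (BsaI/T4 ligase, 1 h, 37 °C), PCR amplification and sequencing on an Illumina NextSeq500. Binding signal is the ratio of a hexamer's read frequency for a factor to its frequency for the tag-only sample.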

ELK1 = molecular target: T2, ELK1 (Homo sapiens, UniProt P19419 1-428); conditions: protein: recombinant; tags: N-terminal GST; dsDNA, one strand shown
T2 sequence: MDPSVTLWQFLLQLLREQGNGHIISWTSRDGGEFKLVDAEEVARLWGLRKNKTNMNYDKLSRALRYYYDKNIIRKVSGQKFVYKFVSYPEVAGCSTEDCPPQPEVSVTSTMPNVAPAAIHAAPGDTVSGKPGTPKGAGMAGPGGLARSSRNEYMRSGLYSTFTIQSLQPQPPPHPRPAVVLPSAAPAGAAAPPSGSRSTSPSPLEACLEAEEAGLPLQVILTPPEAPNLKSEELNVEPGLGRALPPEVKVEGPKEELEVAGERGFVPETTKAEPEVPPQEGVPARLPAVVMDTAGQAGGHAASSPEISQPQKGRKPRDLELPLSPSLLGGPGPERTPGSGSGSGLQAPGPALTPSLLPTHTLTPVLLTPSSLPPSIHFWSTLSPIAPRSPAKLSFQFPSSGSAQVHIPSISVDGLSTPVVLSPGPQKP
Summary of the method: as §1

GABPA = molecular target: T3, GABPA (Homo sapiens, UniProt Q06546 1-454); conditions: protein: recombinant; tags: N-terminal GST; dsDNA, one strand shown
T3 sequence: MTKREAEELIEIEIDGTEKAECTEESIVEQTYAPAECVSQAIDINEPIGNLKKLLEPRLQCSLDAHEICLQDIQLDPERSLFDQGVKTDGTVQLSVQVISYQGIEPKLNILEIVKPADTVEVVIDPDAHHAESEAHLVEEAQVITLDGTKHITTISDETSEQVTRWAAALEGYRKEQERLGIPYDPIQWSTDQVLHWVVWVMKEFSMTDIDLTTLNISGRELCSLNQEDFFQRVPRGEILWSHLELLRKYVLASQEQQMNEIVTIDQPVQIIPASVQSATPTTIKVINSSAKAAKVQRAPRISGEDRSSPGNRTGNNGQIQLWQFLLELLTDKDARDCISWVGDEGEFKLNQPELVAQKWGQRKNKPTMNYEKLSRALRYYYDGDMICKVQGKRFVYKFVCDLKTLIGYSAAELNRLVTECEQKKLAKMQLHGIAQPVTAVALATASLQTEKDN
Summary of the method: as §1

ERG = molecular target: T4, ERG (Homo sapiens, UniProt P11308 1-479); conditions: protein: recombinant; tags: N-terminal GST; dsDNA, one strand shown
T4 sequence: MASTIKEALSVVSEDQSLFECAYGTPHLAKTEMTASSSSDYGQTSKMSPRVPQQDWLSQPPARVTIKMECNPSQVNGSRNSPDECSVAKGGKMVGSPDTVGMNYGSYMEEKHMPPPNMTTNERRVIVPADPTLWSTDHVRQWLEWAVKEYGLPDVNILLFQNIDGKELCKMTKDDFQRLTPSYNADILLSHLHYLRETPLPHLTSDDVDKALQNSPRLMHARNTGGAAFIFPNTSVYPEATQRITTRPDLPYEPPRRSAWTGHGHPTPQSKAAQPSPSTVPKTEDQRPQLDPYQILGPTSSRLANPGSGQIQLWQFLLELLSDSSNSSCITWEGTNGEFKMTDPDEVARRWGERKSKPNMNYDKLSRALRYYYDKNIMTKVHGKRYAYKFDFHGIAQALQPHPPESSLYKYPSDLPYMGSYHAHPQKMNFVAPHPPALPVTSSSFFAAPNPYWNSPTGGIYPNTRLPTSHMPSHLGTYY
Summary of the method: as §1

ELF1 = ELF1 (Homo sapiens, UniProt P32519 1-619); conditions: protein: recombinant; tags: N-terminal GST; dsDNA, one strand shown
Summary of the method: as §1

EHF = molecular target: T5, EHF (Homo sapiens, UniProt Q9NZC4 1-300); conditions: protein: recombinant; tags: N-terminal GST; dsDNA, one strand shown
T5 sequence: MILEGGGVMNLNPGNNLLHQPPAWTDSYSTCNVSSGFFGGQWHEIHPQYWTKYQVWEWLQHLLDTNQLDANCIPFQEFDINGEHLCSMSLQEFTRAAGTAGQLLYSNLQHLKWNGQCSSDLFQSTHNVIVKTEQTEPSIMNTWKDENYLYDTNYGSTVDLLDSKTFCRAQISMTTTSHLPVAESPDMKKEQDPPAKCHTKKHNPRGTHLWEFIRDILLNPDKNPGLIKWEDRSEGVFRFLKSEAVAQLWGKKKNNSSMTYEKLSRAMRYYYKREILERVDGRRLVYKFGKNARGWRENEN
Summary of the method: as §1

SPI1 = SPI1 (Homo sapiens, UniProt P17947 1-270); conditions: protein: recombinant; tags: N-terminal GST; dsDNA, one strand shown
Summary of the method: as §1

SPIB = SPIB (Homo sapiens, UniProt Q01892 1-262); conditions: protein: recombinant; tags: N-terminal GST; dsDNA, one strand shown
Summary of the method: as §1

FEV = molecular target: T6, FEV (Homo sapiens, UniProt Q99581 1-238); conditions: protein: recombinant; tags: N-terminal GST; dsDNA, one strand shown
T6 sequence: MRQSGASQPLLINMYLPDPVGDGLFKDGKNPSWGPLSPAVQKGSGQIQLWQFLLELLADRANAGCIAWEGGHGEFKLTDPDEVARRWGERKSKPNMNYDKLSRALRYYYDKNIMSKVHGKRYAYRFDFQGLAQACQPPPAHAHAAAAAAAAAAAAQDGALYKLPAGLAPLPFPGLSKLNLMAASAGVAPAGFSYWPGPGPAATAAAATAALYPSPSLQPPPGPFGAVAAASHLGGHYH
Summary of the method: as §1

ETV5 = ETV5 (Homo sapiens, UniProt P41161 1-510); conditions: protein: recombinant; tags: N-terminal GST; dsDNA, one strand shown
Summary of the method: as §1

HSF1 = HSF1 (Homo sapiens, UniProt Q00613 1-529); conditions: protein: recombinant; tags: N-terminal GST; chain copies: 3; dsDNA, one strand shown
Summary of the method: as §1

SPIC = molecular target: T7, SPIC (Homo sapiens, UniProt Q8N5J4 1-248); conditions: protein: recombinant; tags: N-terminal GST; dsDNA, one strand shown
T7 sequence: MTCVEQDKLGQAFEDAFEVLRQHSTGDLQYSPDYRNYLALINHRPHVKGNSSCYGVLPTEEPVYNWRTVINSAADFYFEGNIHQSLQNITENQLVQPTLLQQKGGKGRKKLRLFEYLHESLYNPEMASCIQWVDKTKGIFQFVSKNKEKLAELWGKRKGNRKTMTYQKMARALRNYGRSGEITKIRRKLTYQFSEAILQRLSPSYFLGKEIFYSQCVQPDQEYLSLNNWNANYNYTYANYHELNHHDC
Summary of the method: as §1

ELF4 = ELF4 (Homo sapiens, UniProt Q99607 1-663); conditions: protein: recombinant; tags: N-terminal GST; dsDNA, one strand shown
Summary of the method: as §1

ELK4 = molecular target: T8, ELK4 (Homo sapiens, UniProt P28324-2 1-405); conditions: protein: recombinant; tags: N-terminal GST; dsDNA, one strand shown
T8 sequence: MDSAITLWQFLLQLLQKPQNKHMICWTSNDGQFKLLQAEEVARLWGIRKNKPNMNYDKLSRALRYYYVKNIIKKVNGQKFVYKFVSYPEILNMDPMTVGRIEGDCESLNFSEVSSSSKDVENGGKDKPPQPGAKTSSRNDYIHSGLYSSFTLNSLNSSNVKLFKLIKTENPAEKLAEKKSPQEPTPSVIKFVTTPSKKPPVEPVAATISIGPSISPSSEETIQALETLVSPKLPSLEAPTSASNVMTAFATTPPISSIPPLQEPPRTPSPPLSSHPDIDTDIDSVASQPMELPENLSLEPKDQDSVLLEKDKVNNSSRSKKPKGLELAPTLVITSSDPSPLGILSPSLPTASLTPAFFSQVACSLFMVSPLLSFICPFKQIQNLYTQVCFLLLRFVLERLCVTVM
Summary of the method: as §1

ETV2 = molecular target: T9, ETV2 (Homo sapiens, UniProt O00321 1-342); conditions: protein: recombinant; tags: N-terminal GST; dsDNA, one strand shown
T9 sequence: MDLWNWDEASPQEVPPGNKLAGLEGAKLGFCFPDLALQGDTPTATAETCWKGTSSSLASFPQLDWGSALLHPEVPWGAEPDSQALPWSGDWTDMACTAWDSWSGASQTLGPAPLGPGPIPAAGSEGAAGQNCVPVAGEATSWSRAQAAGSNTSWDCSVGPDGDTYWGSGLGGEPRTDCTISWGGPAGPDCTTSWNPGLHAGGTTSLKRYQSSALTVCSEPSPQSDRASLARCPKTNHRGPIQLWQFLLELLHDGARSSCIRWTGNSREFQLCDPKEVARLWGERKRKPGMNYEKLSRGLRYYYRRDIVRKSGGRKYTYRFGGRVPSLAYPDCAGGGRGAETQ
Summary of the method: as §1

ELF3 = molecular target: T10, ELF3 (Homo sapiens, UniProt P78545 1-371); conditions: protein: recombinant; tags: N-terminal GST; dsDNA, one strand shown
T10 sequence: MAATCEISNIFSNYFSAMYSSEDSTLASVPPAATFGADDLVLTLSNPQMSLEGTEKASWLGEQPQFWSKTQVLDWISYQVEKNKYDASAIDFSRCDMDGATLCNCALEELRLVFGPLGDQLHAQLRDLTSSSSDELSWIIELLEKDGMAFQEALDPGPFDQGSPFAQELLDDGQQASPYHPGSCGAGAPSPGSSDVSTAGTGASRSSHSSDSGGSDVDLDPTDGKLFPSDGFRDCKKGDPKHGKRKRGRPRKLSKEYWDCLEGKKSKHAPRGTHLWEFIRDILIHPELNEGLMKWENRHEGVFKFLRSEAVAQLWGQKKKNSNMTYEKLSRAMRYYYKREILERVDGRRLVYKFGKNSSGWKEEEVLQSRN
Summary of the method: as §1

CRX = CRX (Homo sapiens, UniProt O43186 1-299); conditions: protein: recombinant; tags: N-terminal GST; dsDNA, one strand shown
Summary of the method: as §1

ETV1 = ETV1 (Homo sapiens, UniProt P50549 1-477); conditions: protein: recombinant; tags: N-terminal GST; dsDNA, one strand shown
Summary of the method: as §1

CRX, sequence (O43186 whole entry): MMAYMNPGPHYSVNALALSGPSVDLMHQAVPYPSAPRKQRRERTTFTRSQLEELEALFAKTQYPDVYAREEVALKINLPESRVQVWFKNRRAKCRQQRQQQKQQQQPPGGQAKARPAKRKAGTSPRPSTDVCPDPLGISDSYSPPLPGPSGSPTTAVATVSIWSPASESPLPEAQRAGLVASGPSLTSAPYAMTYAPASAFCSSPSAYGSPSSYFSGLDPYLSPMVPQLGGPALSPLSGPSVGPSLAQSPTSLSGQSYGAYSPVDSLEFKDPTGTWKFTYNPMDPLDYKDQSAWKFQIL
ETV1, sequence (P50549 whole entry): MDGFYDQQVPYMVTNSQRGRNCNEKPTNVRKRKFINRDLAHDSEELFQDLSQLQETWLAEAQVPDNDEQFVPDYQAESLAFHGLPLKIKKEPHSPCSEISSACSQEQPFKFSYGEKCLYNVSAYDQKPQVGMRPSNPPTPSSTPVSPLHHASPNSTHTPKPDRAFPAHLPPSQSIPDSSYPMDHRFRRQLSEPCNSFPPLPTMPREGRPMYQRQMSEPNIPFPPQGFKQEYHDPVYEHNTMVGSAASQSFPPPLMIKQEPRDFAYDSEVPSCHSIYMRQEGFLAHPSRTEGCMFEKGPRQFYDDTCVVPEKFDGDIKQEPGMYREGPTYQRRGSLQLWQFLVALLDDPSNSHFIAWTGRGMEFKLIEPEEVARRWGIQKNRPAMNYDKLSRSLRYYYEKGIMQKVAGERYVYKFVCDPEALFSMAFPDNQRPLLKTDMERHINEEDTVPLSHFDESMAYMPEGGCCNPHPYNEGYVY
HSF1, sequence (Q00613 whole entry): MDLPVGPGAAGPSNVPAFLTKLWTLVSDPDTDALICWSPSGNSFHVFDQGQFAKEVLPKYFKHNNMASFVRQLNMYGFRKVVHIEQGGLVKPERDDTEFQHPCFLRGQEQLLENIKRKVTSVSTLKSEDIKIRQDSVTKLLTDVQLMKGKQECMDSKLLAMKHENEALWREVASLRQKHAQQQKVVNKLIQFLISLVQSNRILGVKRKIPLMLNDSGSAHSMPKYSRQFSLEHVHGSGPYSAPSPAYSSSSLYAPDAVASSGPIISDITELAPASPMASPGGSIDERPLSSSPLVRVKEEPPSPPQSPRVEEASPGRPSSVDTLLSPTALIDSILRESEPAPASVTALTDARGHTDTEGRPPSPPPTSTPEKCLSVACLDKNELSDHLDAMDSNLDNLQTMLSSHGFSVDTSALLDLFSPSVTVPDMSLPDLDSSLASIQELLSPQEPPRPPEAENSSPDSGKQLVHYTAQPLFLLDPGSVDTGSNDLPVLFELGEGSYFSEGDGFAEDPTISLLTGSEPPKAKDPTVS
ELF4, sequence (Q99607 whole entry): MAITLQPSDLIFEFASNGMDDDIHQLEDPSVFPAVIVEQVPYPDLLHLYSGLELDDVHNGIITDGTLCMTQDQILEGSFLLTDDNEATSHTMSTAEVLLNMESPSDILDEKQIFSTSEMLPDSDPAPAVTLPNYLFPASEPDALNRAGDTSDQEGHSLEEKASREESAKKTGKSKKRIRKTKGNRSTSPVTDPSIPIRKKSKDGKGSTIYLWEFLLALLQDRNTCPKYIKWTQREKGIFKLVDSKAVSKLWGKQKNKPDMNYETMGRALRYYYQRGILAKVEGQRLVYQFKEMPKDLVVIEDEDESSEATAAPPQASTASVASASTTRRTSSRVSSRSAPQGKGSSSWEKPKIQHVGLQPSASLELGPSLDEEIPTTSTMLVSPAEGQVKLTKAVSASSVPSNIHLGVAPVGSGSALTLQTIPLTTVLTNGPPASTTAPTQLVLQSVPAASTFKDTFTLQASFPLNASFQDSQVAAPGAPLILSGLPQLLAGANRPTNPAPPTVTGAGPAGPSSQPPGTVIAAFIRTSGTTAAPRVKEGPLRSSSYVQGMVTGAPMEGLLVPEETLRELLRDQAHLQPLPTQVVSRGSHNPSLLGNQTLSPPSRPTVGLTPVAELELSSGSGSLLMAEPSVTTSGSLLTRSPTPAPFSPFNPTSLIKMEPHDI
ELF1, sequence (P32519 whole entry): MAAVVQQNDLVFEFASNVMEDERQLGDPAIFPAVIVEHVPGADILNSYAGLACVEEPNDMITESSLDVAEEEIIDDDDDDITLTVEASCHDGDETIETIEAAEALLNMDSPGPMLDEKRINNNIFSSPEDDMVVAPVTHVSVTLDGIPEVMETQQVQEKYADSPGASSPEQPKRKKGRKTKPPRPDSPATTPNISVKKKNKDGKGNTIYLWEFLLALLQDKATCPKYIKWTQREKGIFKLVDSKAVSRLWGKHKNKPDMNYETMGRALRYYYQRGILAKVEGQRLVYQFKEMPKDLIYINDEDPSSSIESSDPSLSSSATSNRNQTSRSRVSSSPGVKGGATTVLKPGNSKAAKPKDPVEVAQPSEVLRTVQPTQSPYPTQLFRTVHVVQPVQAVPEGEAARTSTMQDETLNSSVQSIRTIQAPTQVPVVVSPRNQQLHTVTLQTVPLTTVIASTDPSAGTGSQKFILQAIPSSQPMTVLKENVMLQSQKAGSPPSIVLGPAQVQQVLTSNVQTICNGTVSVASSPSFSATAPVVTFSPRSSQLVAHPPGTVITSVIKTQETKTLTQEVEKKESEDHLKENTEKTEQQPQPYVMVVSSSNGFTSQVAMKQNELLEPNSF
SPIB, sequence (Q01892 whole entry): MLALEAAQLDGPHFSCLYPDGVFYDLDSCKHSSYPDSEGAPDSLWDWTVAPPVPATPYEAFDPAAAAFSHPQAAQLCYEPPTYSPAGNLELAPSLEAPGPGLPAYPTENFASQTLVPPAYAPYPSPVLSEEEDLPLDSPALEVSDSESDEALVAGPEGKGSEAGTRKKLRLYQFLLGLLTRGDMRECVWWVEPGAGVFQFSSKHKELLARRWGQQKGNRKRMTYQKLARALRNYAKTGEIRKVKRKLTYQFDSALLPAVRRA
ETV5, sequence (P41161 whole entry): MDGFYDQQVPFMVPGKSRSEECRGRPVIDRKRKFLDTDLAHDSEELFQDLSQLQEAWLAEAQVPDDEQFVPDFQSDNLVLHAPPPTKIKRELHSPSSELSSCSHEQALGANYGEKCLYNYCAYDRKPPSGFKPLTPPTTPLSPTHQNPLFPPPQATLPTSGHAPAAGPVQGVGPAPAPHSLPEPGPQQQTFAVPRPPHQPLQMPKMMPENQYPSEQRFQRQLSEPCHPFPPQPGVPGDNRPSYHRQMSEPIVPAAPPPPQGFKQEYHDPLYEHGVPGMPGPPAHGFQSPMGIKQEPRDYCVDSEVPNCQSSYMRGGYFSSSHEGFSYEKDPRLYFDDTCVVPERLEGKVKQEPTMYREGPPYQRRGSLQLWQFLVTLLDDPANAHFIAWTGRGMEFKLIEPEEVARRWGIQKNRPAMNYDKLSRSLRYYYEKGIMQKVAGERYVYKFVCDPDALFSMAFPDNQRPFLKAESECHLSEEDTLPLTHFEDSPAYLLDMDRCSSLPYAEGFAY

## AATCAG
FLI1
  binding signal: 1.1 fold enrichment (6-mer frequency, TF over GST control)
ELK1
  binding signal: 1.05 fold enrichment (6-mer frequency, TF over GST control)
GABPA
  binding signal: 1.19 fold enrichment (6-mer frequency, TF over GST control)
ERG
  binding signal: 1.07 fold enrichment (6-mer frequency, TF over GST control)
ELF1
  binding signal: 1.1 fold enrichment (6-mer frequency, TF over GST control)
EHF
  binding signal: 1.02 fold enrichment (6-mer frequency, TF over GST control)
SPI1
  binding signal: 1.04 fold enrichment (6-mer frequency, TF over GST control)
SPIB
  binding signal: 1.19 fold enrichment (6-mer frequency, TF over GST control)
FEV
  binding signal: 1.07 fold enrichment (6-mer frequency, TF over GST control)
ETV5
  binding signal: 1.15 fold enrichment (6-mer frequency, TF over GST control)
HSF1
  binding signal: 1.19 fold enrichment (6-mer frequency, TF over GST control)
SPIC
  binding signal: 1.2 fold enrichment (6-mer frequency, TF over GST control)
ELF4
  binding signal: 1.05 fold enrichment (6-mer frequency, TF over GST control)
ELK4
  binding signal: 1.16 fold enrichment (6-mer frequency, TF over GST control)
ETV2
  binding signal: 1.01 fold enrichment (6-mer frequency, TF over GST control)
ELF3
  binding signal: 1.14 fold enrichment (6-mer frequency, TF over GST control)
CRX
  binding signal: 1.42 fold enrichment (6-mer frequency, TF over GST control)
ETV1
  binding signal: 1.01 fold enrichment (6-mer frequency, TF over GST control)
